Test results reported in PubChem BioAssay (Tox21).
A number with no mark means an inactive call. Inconclusive results are not listed. Where a call stands in place of a potency, no number is given. Calls of active or inactive are those of the source. Unless noted, calls come from the whole dose curve.

What was measured:
[1] = Nuclear factor erythroid 2-related factor 2/antioxidant responsive element (Nrf2/ARE) small molecule agonists: qHTS cell viability counter screen in human keratinocytes (AID 1919968; active = well fitted curve in the direction sought with a large enough effect in the repeat runs; an effect the other way counts as inactive or inconclusive; note: nearly all actives have a fitted effect of over 55% in size; note: potency is the fitted concentration of half-maximal effect)
How it was run: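 KeratinoSens cells (HaCaT keratinocytes stably carrying an ARE-luciferase reporter) were seeded at 1,500 cells/well and rested 5 h at 37 C/5% CO2. They were then exposed to compounds in DMSO for 23 h. Viability was read by CellTiter-Fluor fluorescence after 1 h.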

[2] = Nuclear factor erythroid 2-related factor 2/antioxidant responsive element (Nrf2/ARE) small molecule agonists: luciferase reporter gene qHTS assay in human keratinocytes (AID 1919969); note: nearly all actives have a fitted effect of over 35% in size; note: potency is the fitted concentration of half-maximal effect
[3] = target: Gonadotropin-releasing hormone receptor (Homo sapiens) (UniProt P30968); assay: Human gonadotropin-releasing hormone receptor (GnRHR) small molecule agonists, calcium flux assay in GnRHR-HEK293 cells (AID 1920063); note: nearly all actives have a fitted effect of over 35% in size
Chain of Gonadotropin-releasing hormone receptor (Homo sapiens) (P30968 whole entry, looked up): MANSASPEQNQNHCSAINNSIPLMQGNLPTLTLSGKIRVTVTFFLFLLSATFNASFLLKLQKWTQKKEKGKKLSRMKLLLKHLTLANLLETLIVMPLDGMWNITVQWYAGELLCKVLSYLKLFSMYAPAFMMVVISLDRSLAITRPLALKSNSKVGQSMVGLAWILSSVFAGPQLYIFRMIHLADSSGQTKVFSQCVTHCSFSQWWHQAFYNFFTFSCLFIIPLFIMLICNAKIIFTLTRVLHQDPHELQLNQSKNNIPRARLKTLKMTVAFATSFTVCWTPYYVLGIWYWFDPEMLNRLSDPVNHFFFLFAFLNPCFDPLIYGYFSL
How it was run: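 HEK293 cells stably expressing human GnRHR were plated 18 h at 37 °C, loaded with calcium dye 1 h at 37 °C, then given compound in agonist mode; fluorescence (Ex/Em 480/540) read kinetically for 3 min at 1 s intervals.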

[4] = target: KiSS-1 receptor (Homo sapiens) (UniProt Q969F8); assay: Human kisspeptin (KISS1R) small molecule agonists, calcium flux assay in KISS1R-HEK293 cells (AID 1920064; active = well fitted curve in the direction sought with a large enough effect in the repeat runs; an effect the other way counts as inactive or inconclusive)
Chain of KiSS-1 receptor (Homo sapiens) (Q969F8 whole entry, looked up): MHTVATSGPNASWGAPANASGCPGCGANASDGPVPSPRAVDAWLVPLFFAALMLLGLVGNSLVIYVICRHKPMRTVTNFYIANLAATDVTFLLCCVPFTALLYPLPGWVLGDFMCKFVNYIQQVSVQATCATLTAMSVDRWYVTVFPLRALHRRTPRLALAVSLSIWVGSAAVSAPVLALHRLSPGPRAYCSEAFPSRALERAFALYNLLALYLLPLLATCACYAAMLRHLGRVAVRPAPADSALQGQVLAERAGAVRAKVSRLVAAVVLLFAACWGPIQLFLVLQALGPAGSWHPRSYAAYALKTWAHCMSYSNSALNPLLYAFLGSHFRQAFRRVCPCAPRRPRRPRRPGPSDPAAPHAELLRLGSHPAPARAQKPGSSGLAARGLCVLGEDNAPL
How it was run: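 HEK293 cells stably expressing human KISS1R were plated 18 h at 37 °C, loaded with calcium dye for 1 h at 37 °C, then given compound by pin tool. Fluorescence (Ex/Em 480/540) was read kinetically for 3 min.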

[5] = G protein-coupled receptor (GPCR) small molecule agonists, calcium flux assay: HEK293 wild type cell line counter screen (AID 1920065)
How it was run: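 Cells were plated and cultured 18 h at 37 C/5% CO2, then loaded with calcium dye for 1 h at 37 C. Compounds in DMSO were pin-transferred in agonist mode, and fluorescence (Ex/Em 480/540) was read kinetically for 3 min at 1 s intervals.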

[6] = p53 small molecule agonists, cell-based qHTS assay with human liver microsomes (AID 1963577)
How it was run: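 p53RE-bla reporter cells were pre-incubated 5 h at 37 C, then treated with compounds plus human liver microsomes (0.5 mg/mL final) and NADPH (0.5 mg/mL final) for 16 h at 37 C. Beta-lactamase activity was read by LiveBLAzer fluorescence after 2 h at room temperature.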

[7] = p53 small molecule agonists, cell-based qHTS assay with rat liver microsomes (AID 1963578)
How it was run: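 p53RE-bla cells were exposed to compounds together with rat liver microsomes (0.5 mg/mL final) and NADPH (0.5 mg/mL final) for 16 h at 37 C, then read by LiveBLAzer beta-lactamase fluorescence after 2 h at room temperature.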

[8] = p53 small molecule agonists, cell-based qHTS assay with rat liver microsomes: qHTS cell viability counter screen (AID 1963580); note: nearly all actives have a fitted effect of over 45% in size
How it was run: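 p53RE-bla HCT-116 cells were exposed 16 h at 37 C to compounds with rat liver microsomes (0.5 mg/mL) and NADPH (0.5 mg/mL). Viability was measured in the same wells as ATP content by CellTiter-Glo luminescence.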

[9] = target: 5-hydroxytryptamine receptor 2A (Homo sapiens) (UniProt P28223); assay: 5-hydroxytryptamine receptor 2A (HTR2A) small molecule antagonists, cell-based qHTS assay (AID 1963586); note: nearly all actives have a fitted effect of over 45% in size
Chain of 5-hydroxytryptamine receptor 2A (Homo sapiens) (P28223 whole entry, looked up): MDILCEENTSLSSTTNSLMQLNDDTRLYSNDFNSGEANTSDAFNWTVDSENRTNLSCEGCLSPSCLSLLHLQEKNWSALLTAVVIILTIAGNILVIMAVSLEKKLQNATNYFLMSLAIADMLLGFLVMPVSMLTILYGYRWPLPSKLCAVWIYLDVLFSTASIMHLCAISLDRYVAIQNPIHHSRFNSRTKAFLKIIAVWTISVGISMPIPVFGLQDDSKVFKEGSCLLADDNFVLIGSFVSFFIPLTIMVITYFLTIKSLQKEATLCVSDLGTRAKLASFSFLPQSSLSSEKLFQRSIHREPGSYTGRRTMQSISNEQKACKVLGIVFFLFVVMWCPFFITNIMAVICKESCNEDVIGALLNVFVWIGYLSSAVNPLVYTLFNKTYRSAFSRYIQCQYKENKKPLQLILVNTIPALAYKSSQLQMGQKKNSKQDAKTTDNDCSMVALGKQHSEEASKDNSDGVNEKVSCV
How it was run: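 Antagonist-mode intracellular calcium assay: DOI (4 nM) added after 5 min compound pre-incubation at room temperature to dye-loaded HTR2A-CHO cells. Fluorescence followed for 3 min, sampled every second.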

[10] = target: 5-hydroxytryptamine receptor 2A (Homo sapiens) (UniProt P28223); assay: 5-hydroxytryptamine receptor 2A (HTR2A) small molecule agonists, cell-based qHTS assay (AID 1963587); note: nearly all actives have a fitted effect of over 30% in size
How it was run: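 CHO cells stably expressing human HTR2A, plated 18 h, loaded with calcium dye 1 h at 37 C. Agonist mode: compounds added and intracellular calcium fluorescence recorded kinetically for 2 min at 1 sec intervals.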

[11] = target: Muscarinic acetylcholine receptor M1 (Homo sapiens) (UniProt P11229); assay: Cholinergic receptor muscarinic 1 (CHRM1) small molecule antagonists, cell-based qHTS assay (AID 1963588); note: nearly all actives have a fitted effect of over 40% in size
Chain of Muscarinic acetylcholine receptor M1 (Homo sapiens) (P11229 whole entry, looked up): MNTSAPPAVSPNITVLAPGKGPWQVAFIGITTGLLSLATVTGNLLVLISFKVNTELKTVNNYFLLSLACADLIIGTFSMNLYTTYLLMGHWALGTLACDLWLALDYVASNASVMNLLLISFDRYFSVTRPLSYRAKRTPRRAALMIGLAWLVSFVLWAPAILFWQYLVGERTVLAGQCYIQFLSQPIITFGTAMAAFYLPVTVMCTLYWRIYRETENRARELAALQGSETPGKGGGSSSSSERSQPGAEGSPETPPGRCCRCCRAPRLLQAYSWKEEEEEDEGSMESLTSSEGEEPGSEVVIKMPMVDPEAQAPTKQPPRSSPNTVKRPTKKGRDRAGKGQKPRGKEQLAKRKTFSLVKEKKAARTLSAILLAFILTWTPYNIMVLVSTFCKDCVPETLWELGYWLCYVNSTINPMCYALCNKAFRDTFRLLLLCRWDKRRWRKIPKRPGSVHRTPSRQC
How it was run: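 CHRM1-CHO calcium-flux assay, antagonist mode. Cells were seeded 18 h, dye-loaded 1 h at 37 C and given compound for 5 min at RT, then acetylcholine was added at 50nM. FDSS fluorescence was read 3 min; 15 concentrations, three runs.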

[12] = target: Muscarinic acetylcholine receptor M1 (Homo sapiens) (UniProt P11229); assay: Cholinergic receptor muscarinic 1 (CHRM1) small molecule agonists, cell-based qHTS assay (AID 1963589); note: nearly all actives have a fitted effect of over 35% in size
How it was run: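 CHO cells stably expressing human CHRM1, seeded 18 h at 37 C/5% CO2, dye-loaded 1 h at 37 C, then given compound in agonist mode; intracellular calcium fluorescence read kinetically at 1 s intervals. Fifteen concentrations, three independent runs.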

[13] = target: Beta-2 adrenergic receptor (Homo sapiens) (UniProt P07550); assay: Adrenergic beta2 receptor (ADRB2) small molecule antagonists, cell-based qHTS assay (AID 1963592); note: series mostly up to about 92 µM; nearly all actives have a fitted effect of over 50% in size
Chain of Beta-2 adrenergic receptor (Homo sapiens) (P07550 whole entry, looked up): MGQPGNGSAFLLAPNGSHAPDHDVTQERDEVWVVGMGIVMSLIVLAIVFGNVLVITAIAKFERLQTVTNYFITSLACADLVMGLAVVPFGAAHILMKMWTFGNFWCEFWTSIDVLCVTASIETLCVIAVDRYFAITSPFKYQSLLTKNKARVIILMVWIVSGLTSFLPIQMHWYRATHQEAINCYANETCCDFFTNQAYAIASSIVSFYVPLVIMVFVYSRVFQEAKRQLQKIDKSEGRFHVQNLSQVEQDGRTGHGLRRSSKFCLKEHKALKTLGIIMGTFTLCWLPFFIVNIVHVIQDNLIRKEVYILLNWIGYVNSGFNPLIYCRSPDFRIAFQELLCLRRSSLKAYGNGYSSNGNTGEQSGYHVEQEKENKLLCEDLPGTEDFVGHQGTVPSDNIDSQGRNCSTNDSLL
How it was run: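 Cells (CHO, stable ADRB2 overexpression) incubated 18-20hr at 37C; compounds added from DMSO; agonist mix (1nM isoproterenol, 100uM IBMX, 25uM Ro-20-1724) added; 0.5hr RT; d2-cAMP and anti-cAMP-cryptate added; 1hr RT; 665/615 nm read.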

[14] = target: D(2) dopamine receptor (Homo sapiens) (UniProt P14416); assay: Dopamine D2 receptor (DRD2) small molecule agonists, cell-based qHTS assay (AID 1963594); note: nearly all actives have a fitted effect of over 35% in size
Chain of D(2) dopamine receptor (Homo sapiens) (P14416 whole entry, looked up): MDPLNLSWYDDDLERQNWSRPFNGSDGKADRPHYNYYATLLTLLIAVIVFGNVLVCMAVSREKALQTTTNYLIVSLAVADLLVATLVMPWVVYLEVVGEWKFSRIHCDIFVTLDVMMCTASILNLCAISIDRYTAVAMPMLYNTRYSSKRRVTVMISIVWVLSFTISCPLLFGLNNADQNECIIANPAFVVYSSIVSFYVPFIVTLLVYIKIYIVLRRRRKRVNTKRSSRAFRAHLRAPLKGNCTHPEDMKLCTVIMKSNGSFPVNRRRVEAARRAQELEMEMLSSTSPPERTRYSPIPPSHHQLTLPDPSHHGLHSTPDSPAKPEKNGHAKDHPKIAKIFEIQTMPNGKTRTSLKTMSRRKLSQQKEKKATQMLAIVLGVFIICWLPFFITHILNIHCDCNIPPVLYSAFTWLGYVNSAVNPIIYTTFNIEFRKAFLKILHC
How it was run: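 HEK293 cells stably expressing human DRD2, pre-treated with PDE inhibitor Ro20-1724 (0.1 mM final) and compound 10 min at room temperature, then stimulated with NKH477 (200nM […]) for 30 min. cAMP read by HTRF (665/620 nm).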

[15] = target: D(2) dopamine receptor (Homo sapiens) (UniProt P14416); assay: Dopamine D2 receptor (DRD2) small molecule antagonists, cell-based qHTS assay (AID 1963595; active = well fitted inhibition curve with a large enough effect in the signal ratio in the repeat runs, with a control signal flat; the % refers to the signal ratio)
How it was run: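 DRD2-HEK293; 0.1 mM Ro20-1724; cpd 10 min RT; NKH477 200 nM + quinpirole 12 nM, 30 min RT; HTRF cAMP (cAMP-d2/anti-cAMP cryptate), 665/620 nm ratio after 1 h.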

[16] = p53 small molecule agonists, cell-based qHTS assay: qHTS cell viability counter screen (AID 1963581); note: nearly all actives have a fitted effect of over 45% in size
How it was run: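 p53RE-bla HCT-116 cells were exposed to compounds for 16 h at 37 C; after the beta-lactamase FRET read in the same wells, CellTiter-Glo was added and luminescence (intracellular ATP) read after 30 min at room temperature.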

[17] = p53 small molecule agonists, cell-based qHTS assay (AID 1963582; active = well fitted activation curve with a large enough effect in the signal ratio in the repeat runs, not every such curve was filed as active; the % refers to the signal ratio; note: potency is the fitted concentration of half-maximal effect)
How it was run: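 p53RE-bla beta-lactamase reporter cells rested 5 h at 37 C/5% CO2, then received compounds in DMSO by pin transfer and were incubated 16 h at 37 C. LiveBLAzer B/G FRET substrate was loaded for 2 h at room temperature before fluorescence reading.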

[18] = cAMP Responsive Elements (CRE) small molecule agonists, cell-based qHTS assay (AID 1963590)
How it was run: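 CRE-bla HEK 293T cells in DMEM with 10% dialyzed FBS, NEAA, pyruvate and 25 mM HEPES were plated 18 h at 37 C/5% CO2, then exposed to compounds in DMSO for 3 h before LiveBLAzer B/G FRET substrate addition.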

[19] = cAMP Responsive Elements (CRE) small molecule antagonists, cell-based qHTS assay (AID 1963591; active = well fitted inhibition curve with a large enough effect in the signal ratio in the repeat runs, not every such curve was filed as active; the % refers to the signal ratio)
How it was run: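 CRE-bla HEK293T cells were plated 18 h at 37 °C/5% CO2, pinned with compound in DMSO, then stimulated with NKH477 at 0.25 uM final for 3 h. LiveBLAzer B/G FRET substrate was added and plates incubated 2 h at room temperature.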

CC(C)(c1cc(Br)c(OCCO)c(Br)c1)c1cc(Br)c(OCCO)c(Br)c1
Potency [1]: 37.7 µM (active) | Potency [2]: inactive | Potency [3]: inactive | outcome [4]: inactive | outcome [5]: inactive | Potency [6]: inactive | Potency [7]: inactive | Potency [8]: inactive | Potency [9]: inactive | Potency [10]: inactive | Potency [11]: inactive | Potency [12]: inactive | Potency [13]: inactive | Potency [14]: inactive | Potency [15]: inactive

Nc1cnn([C@@H]2O[C@H](CO)[C@@H](O)[C@H]2O)c(=O)n1
Potency [1]: inactive | Potency [2]: inactive | Potency [3]: inactive | outcome [4]: inactive | outcome [5]: inactive | Potency [6]: inactive | Potency [7]: inactive | Potency [16]: inactive | Potency [17]: 1.45 µM (active) | Potency [9]: inactive | Potency [10]: inactive | Potency [11]: inactive | Potency [12]: inactive | Potency [18]: inactive | Potency [19]: inactive | Potency [13]: inactive | Potency [14]: inactive

CC(=O)Oc1cc(C(C)C)c(OCCN(C)C)cc1C
Potency [1]: inactive | Potency [2]: inactive | Potency [3]: inactive | outcome [4]: inactive | outcome [5]: inactive | Potency [6]: inactive | Potency [7]: inactive | Potency [8]: inactive | Potency [9]: inactive | Potency [10]: inactive | Potency [11]: inactive | Potency [12]: inactive | Potency [18]: inactive | Potency [19]: inactive | Potency [13]: inactive | Potency [14]: inactive | Potency [15]: inactive

OCc1ccccn1
Potency [1]: inactive | Potency [2]: inactive | Potency [3]: inactive | outcome [4]: inactive | outcome [5]: inactive | Potency [6]: inactive | Potency [7]: inactive | Potency [8]: inactive | Potency [17]: inactive | Potency [9]: inactive | Potency [10]: inactive | Potency [11]: inactive | Potency [18]: inactive | Potency [13]: inactive | Potency [14]: inactive | Potency [15]: inactive

CCOC(=O)C1=NN(c2ccc(Cl)cc2Cl)C(C)(C(=O)OCC)C1 (stereo not drawn)
Potency [1]: inactive | Potency [2]: inactive | Potency [3]: inactive | outcome [4]: inactive | outcome [5]: inactive | Potency [6]: inactive | Potency [7]: inactive | Potency [16]: inactive | Potency [9]: inactive | Potency [10]: inactive | Potency [12]: inactive | Potency [19]: inactive | Potency [13]: inactive | Potency [14]: inactive | Potency [15]: inactive

C/C=C/C(=O)CC
activity change, negative = cytotoxicity [1]: -0.853% [at 19 µM] | Potency [2]: 10.5 µM (active) | activity change [3]: 1.75% [at 11.8 µM, active compounds read high] | activation [4]: -0.292% [at 15.8 µM] | activation [5]: 0.719% [at 11.8 µM] | activation [6]: -15.9% [at 13.5 µM] | activation [7]: -0.406% [at 13.6 µM] | activity change, negative = cytotoxicity [16]: 7.07% [at 13.5 µM] | activation [17]: -2.81% [at 13.5 µM] | activity, negative = inhibition [9]: 10.6% [at 12.7 µM] | activity, negative = inhibition [11]: 37.8% [at 12.6 µM] | activation [12]: 0.129% [at 15.8 µM] | activation [18]: -0.284% [at 19 µM] | activity change, negative = inhibition [19]: 1.47% [at 18.9 µM] | activity change, negative = inhibition [13]: 3.38% [at 19 µM] | activation [14]: -9.38% [at 19 µM] | activity change, negative = inhibition [15]: 0.284% [at 18.9 µM]

Nc1ncnc(Nc2ccccc2)n1
Potency [1]: inactive | Potency [2]: inactive | Potency [3]: inactive | outcome [4]: inactive | outcome [5]: inactive | Potency [6]: inactive | Potency [7]: inactive | Potency [16]: inactive | Potency [17]: inactive | Potency [10]: inactive | Potency [11]: inactive | Potency [12]: inactive | Potency [18]: inactive | Potency [19]: inactive | Potency [13]: inactive | Potency [15]: inactive
